Results as given in PubChem BioAssay (Tox21).
Results filed as inconclusive are left out. Where a call stands in place of a potency, no number is given. Calls of active or inactive are those of the source. Unless noted, the call rests on the fitted dose curve; in most records, active means well fitted curve in the direction sought with a large enough effect in the repeat runs; inconclusive means weak or mixed curves; inactive means no such curve, though single readings can be large; an effect the other way counts as inactive or inconclusive.

Assay: qHTS assay to identify small molecule antagonists of the progesterone receptor (PR) signaling pathway - cell viability counter screen (AID 1346798); further: nearly all actives have a fitted effect of over 50% in size
Settings: PR-UAS-bla HEK293T viability, CellTiter-Glo luminescence, 16 h; series mostly up to 92.4 µM
Method in brief: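 PR-UAS-bla HEK293T cells, 3,000/well in 2% charcoal-stripped FBS medium, dosed with compounds plus R5020 agonist and incubated 16 h at 37C. Viability then measured in the same wells by CellTiter-Glo luminescence after 30 min at RT.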

SMILES | Potency
O=C(Cl)OCCOCCOC(=O)Cl | inactive
COc1ccc(C(O)(c2cncnc2)C2CC2)cc1 (stereo not given) | inactive
CC(=O)OC(c1ccccc1)C(Cl)(Cl)Cl (stereo not given) | inactive
CCCC[N+]1(C)[C@@H]2CC(OC(=O)[C@H](CO)c3ccccc3)C[C@H]1[C@@H]1O[C@@H]12 (stereo not given in full) | inactive
O=C(N/N=C/c1ccc([N+](=O)[O-])o1)c1cc([N+](=O)[O-])cc([N+](=O)[O-])c1O | inactive
CC(C)OC(=O)Cc1ccccc1 | inactive
c1ccc2c(c1)-c1cccc3cccc-2c13 | inactive
CN1CC[C@]23c4c5ccc(O)c4O[C@H]2[C@@H](O)CC[C@H]3[C@H]1C5 | inactive
C[C@@H]1C[C@@H]([C@H](O)CC2CC(=O)NC(=O)C2)C(=O)[C@@H](C)C1 | inactive
C=CCN1C[C@H](C)N([C@H](c2ccc(C(=O)N(CC)CC)cc2)c2cccc(OC)c2)C[C@H]1C | inactive
CNC(=O)Oc1cccc(N=CN(C)C)c1 | inactive
COCc1cnc(C2=NC(C)(C(C)C)C(=O)N2)c(C(=O)O)c1 (stereo not given) | inactive
CCC1(C2=NCCN2)Cc2ccccc2O1 (stereo not given) | inactive
Cc1cccc(C)c1NC1=NCCCS1 | inactive
CN1C[C@H](C(=O)N[C@]2(C)O[C@@]3(O)[C@@H]4CCCN4C(=O)[C@H](Cc4ccccc4)N3C2=O)C=C2c3cccc4[nH]cc(c34)C[C@H]21 | inactive
NC(=O)CF | inactive
CCOC(C(=O)OCCN(C)C)(c1ccccc1)c1ccccc1 | inactive
Oc1cccc(Cl)c1 | inactive
Nc1ccc2c(c1)Cc1ccccc1-2 | inactive
CCCSP(=S)(OCC)Oc1ccc(SC)cc1 (stereo not given) | inactive
CN1CC[C@]23c4c5ccc(O)c4O[C@H]2[C@@H](O)C=C[C@H]3[C@H]1C5 | inactive
O=C(O)C(Cl)(Cl)Br | inactive
O=CC=O | inactive
CCOC(=O)c1cncn1C(C)c1ccccc1 (stereo not given) | inactive
CC(C)(C#N)C(C)(C)C#N | inactive
O=C(Cc1ccccc1)c1ccccc1 | inactive
O=C1CC[C@@]2(O)[C@H]3Cc4ccc(O)c5c4[C@@]2(CCN3CC2CC2)[C@H]1O5 | inactive
CC[N+]1(CCOC(=O)C(O)(c2ccccc2)c2ccccc2)CCCCC1 | inactive
O=C(O)COc1cc(Cl)c(Cl)cc1Cl | inactive
CCCCNC(=O)OCC#CI | inactive

Assay: qHTS assay to identify small molecule agonists of the progesterone receptor (PR) signaling pathway - cell viability counter screen (AID 1346799; calls by dose curve; further: nearly all actives have a fitted effect of over 45% in size)
Settings: PR-UAS-bla HEK293T viability, CellTiter-Glo luminescence, 16 h; series mostly up to 92.4 µM
Method in brief: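 Counter screen in the PR-UAS-bla HEK293T wells (2% charcoal-stripped FBS, 16 h compound exposure at 37 C) after the bla read. CellTiter-Glo added, 30 min at room temperature, luminescence read as cell viability.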

SMILES | Potency
CC(=O)OC(c1ccccc1)C(Cl)(Cl)Cl (stereo not given) | inactive
CCCC[N+]1(C)[C@@H]2CC(OC(=O)[C@H](CO)c3ccccc3)C[C@H]1[C@@H]1O[C@@H]12 (stereo not given in full) | inactive
O=C(N/N=C/c1ccc([N+](=O)[O-])o1)c1cc([N+](=O)[O-])cc([N+](=O)[O-])c1O | inactive
CC(C)OC(=O)Cc1ccccc1 | inactive
C=CCSSCC=C | inactive
CCCC1CCCCN1 (stereo not given) | inactive
c1ccc2c(c1)-c1cccc3cccc-2c13 | inactive
C[C@@H]1C[C@@H]([C@H](O)CC2CC(=O)NC(=O)C2)C(=O)[C@@H](C)C1 | inactive
C=CCOCC1CO1 (stereo not given) | inactive
CCC1(C2=NCCN2)Cc2ccccc2O1 (stereo not given) | inactive
Cc1cccc(C)c1NC1=NCCCS1 | inactive
CN1C[C@H](C(=O)N[C@]2(C)O[C@@]3(O)[C@@H]4CCCN4C(=O)[C@H](Cc4ccccc4)N3C2=O)C=C2c3cccc4[nH]cc(c34)C[C@H]21 | inactive
NC(=O)CF | inactive
C[C@H]1[C@@H]2Cc3ccc(O)cc3[C@@]1(C)CCN2C | inactive
CCOC(C(=O)OCCN(C)C)(c1ccccc1)c1ccccc1 | inactive
Oc1cccc(Cl)c1 | inactive
Nc1ccc2c(c1)Cc1ccccc1-2 | inactive
CCCSP(=S)(OCC)Oc1ccc(SC)cc1 (stereo not given) | inactive
CCOc1cccc(C2(N3CCN(c4ccccc4)CC3)CCC(C)CC2)c1 (stereo not given) | inactive
CN1CC[C@]23c4c5ccc(O)c4O[C@H]2[C@@H](O)C=C[C@H]3[C@H]1C5 | inactive
O=C(O)C(Cl)(Cl)Br | inactive
O=CC=O | inactive
CCOC(=O)c1cncn1C(C)c1ccccc1 (stereo not given) | inactive
CC(C)(C#N)C(C)(C)C#N | inactive
N#CC(C#N)=Cc1ccc(O)c(O)c1 | inactive
O=C(Cc1ccccc1)c1ccccc1 | inactive
O=C1CC[C@@]2(O)[C@H]3Cc4ccc(O)c5c4[C@@]2(CCN3CC2CC2)[C@H]1O5 | inactive
CC[N+]1(CCOC(=O)C(O)(c2ccccc2)c2ccccc2)CCCCC1 | inactive
OCCCl | inactive
CCCCNC(=O)OCC#CI | inactive

Assay: qHTS assay to identify small molecule antagonists of the TGF-beta/Smad signaling pathway - cell viability counter screen (AID 1346824); further: nearly all actives have a fitted effect of over 50% in size
Settings: SBE-bla HEK293T viability, CellTiter-Glo luminescence; series mostly up to 76.8 µM
Method in brief: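 SBE-bla HEK 293T cells, incubated overnight, then compound plus 0.25 ng/mL TGF-beta1 (stock added) for 5 hr at 37 C. Viability was read in the same wells by CellTiter-Glo luminescence after 30 min at room temperature.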

SMILES | Potency
O=C(Cl)OCCOCCOC(=O)Cl | inactive
COc1ccc(C(O)(c2cncnc2)C2CC2)cc1 (stereo not given) | inactive
CC(=O)OC(c1ccccc1)C(Cl)(Cl)Cl (stereo not given) | inactive
O=C(N/N=C/c1ccc([N+](=O)[O-])o1)c1cc([N+](=O)[O-])cc([N+](=O)[O-])c1O | inactive
C=CCSSCC=C | inactive
c1ccc2c(c1)-c1cccc3cccc-2c13 | inactive
CN1CC[C@]23c4c5ccc(O)c4O[C@H]2[C@@H](O)CC[C@H]3[C@H]1C5 | inactive
C[C@@H]1C[C@@H]([C@H](O)CC2CC(=O)NC(=O)C2)C(=O)[C@@H](C)C1 | inactive
C=CCN1C[C@H](C)N([C@H](c2ccc(C(=O)N(CC)CC)cc2)c2cccc(OC)c2)C[C@H]1C | inactive
CNC(=O)Oc1cccc(N=CN(C)C)c1 | inactive
O=C(NCNC(=O)NC1C(=O)NC(=O)N1CO)NC1C(=O)NC(=O)N1CO (stereo not given) | inactive
COCc1cnc(C2=NC(C)(C(C)C)C(=O)N2)c(C(=O)O)c1 (stereo not given) | inactive
C=CCOCC1CO1 (stereo not given) | inactive
Cc1cccc(C)c1NC1=NCCCS1 | inactive
C[C@H]1[C@@H]2Cc3ccc(O)cc3[C@@]1(C)CCN2C | inactive
CCCSP(=S)(OCC)Oc1ccc(SC)cc1 (stereo not given) | inactive
CCOc1cccc(C2(N3CCN(c4ccccc4)CC3)CCC(C)CC2)c1 (stereo not given) | inactive
O=CC=O | inactive
CC(C)(C#N)C(C)(C)C#N | inactive
N#CC(C#N)=Cc1ccc(O)c(O)c1 | inactive
